PubChem BioAssay (NCATS)
Several values for one entry are separate records, joined by “and”; a condition that tells them apart may be missing. Equal entries are not always repeated. Results filed as inconclusive are left out. Entries that show only a call come without a potency. Where a structure was tested more than once in an assay, its records may differ in their call. A number with no mark means an inactive call. Activity calls are given as the source filed them. The call rests on the fitted dose curve; in most records, active means well fitted inhibition curve with a large enough effect; inconclusive means small, poorly fitted or top-dose-only effect; inactive means flat fitted curve, though single readings scatter.

Tests used:
[1] = tested on: HaCat; assay: Cytotoxic Profiling of Annotated Libraries Using Quantitative High-Throughput Screening (AID 1296008); conditions: Five cell lines viability, CellTiter-Glo ATP luminescence, 48-72 h; max response: hits give low values
Procedure, shortened: (§1)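 Cells exposed to compounds for 48 or 72 hr at 37 degrees Celsius. Viability read as ATP-coupled luminescence with CellTiter-Glo after 10 min at room temperature.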

[2] = tested on: KB-3-1; assay: as above; conditions: Five cell lines viability, CellTiter-Glo ATP luminescence, 48-72 h; max response: hits give low values
Procedure, shortened: as §1

[3] = tested on: NIH3T3; assay: as above; conditions: Five cell lines viability, CellTiter-Glo ATP luminescence, 48-72 h; max response: hits give low values
Procedure, shortened: as §1

[4] = tested on: MCC-13; assay: qHTS assay to identify novel small-molecules to repurpose for Merkel cell carcinoma treatment (AID 1296009); conditions: MCC and control cell lines, CellTiter-Glo viability, 72 h; series mostly up to 46 µM
Procedure, shortened: (§2)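 Dose-response viability screen; 72 hr exposure at 37 degree celsius; CellTiter-Glo added, 10 min room temperature, luminescence read; RLUs scaled between no-cell and DMSO wells.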

[5] = tested on: MCC-26; assay: as above; conditions: MCC and control cell lines, CellTiter-Glo viability, 72 h; series mostly up to 46 µM
Procedure, shortened: as §2

[6] = tested on: MKL-1; assay: as above; conditions: MCC and control cell lines, CellTiter-Glo viability, 72 h; series mostly up to 46 µM
Procedure, shortened: as §2

[7] = tested on: MKL-2; assay: as above; conditions: MCC and control cell lines, CellTiter-Glo viability, 72 h; series mostly up to 46 µM
Procedure, shortened: as §2

[8] = tested on: NIH3T3; assay: as above; conditions: MCC and control cell lines, CellTiter-Glo viability, 72 h; at 44.8 µM (top of the series) unless noted
Procedure, shortened: as §2

[9] = tested on: HACAT; assay: as above; conditions: MCC and control cell lines, CellTiter-Glo viability, 72 h; at 44.8 µM (top of the series) unless noted
Procedure, shortened: as §2

[10] = tested on: HEK293T; assay: as above; conditions: MCC and control cell lines, CellTiter-Glo viability, 72 h; at 44.8 µM (top of the series)
Procedure, shortened: as §2
Further: nearly all actives have a fitted effect of over 60% in size.
Potency means the concentration at half of the fitted maximal effect.

Cc1[nH]c(=O)c(C#N)cc1-c1ccc2nccn2c1
max response [1]: -13.2% and -27.6% | max response [2]: -3.5% and -14.6% | max response [3]: -20.6% | outcome [3]: inactive | Potency [4]: inactive | Potency [5]: inactive | Potency [6]: inactive | Potency [7]: inactive | outcome [8]: inactive

NC(=O)c1ccc(I)c([N+](=O)[O-])c1
outcome [1]: inactive | max response [2]: 7.82% | max response [3]: -1.58% | outcome [9]: inactive | outcome [10]: inactive | Potency [4]: inactive | Potency [5]: inactive | Potency [6]: inactive | Potency [7]: inactive

Fc1ccc(Cl)cc1-c1nc(Nc2ccncc2)c2nccnc2n1
outcome [1]: inactive | max response [2]: 2.67% | max response [3]: -15.4% | outcome [9]: inactive | Potency [4]: inactive | Potency [5]: inactive | Potency [6]: inactive | Potency [7]: inactive

CS(=O)(=O)Oc1ccc2c(NC(N)=O)c(C(=O)c3ccc(Cl)cc3Cl)oc2c1
outcome [1]: inactive | max response [2]: 0.867% | max response [3]: -0.156% | outcome [9]: inactive | Potency [4]: inactive | Potency [5]: inactive | Potency [6]: 8.33 µM (active) | Potency [7]: 2.96 µM (active)

CC(C)(C)OC(=O)CN(Cc1ccc(Cl)cc1)Cc1ccc([N+](=O)[O-])s1
outcome [1]: inactive | max response [2]: 0.3% | max response [3]: 1.62% | outcome [9]: inactive | Potency [4]: inactive | Potency [5]: inactive | Potency [6]: inactive

COc1ccc(CCN2CCN(CCCc3ccccc3)CC2)cc1OC
outcome [1]: inactive | max response [2]: 0.435% and -5.04% | max response [3]: 1.46% | outcome [3]: inactive | outcome [9]: inactive | Potency [4]: inactive | Potency [5]: inactive | Potency [6]: inactive | Potency [7]: inactive | outcome [8]: inactive

CC[C@@H](C)[C@H](NC(=O)[C@H](CC1CCCCC1)NC(=O)c1ccno1)C(=O)N1CCC2(CCc3ccccc32)CC1
outcome [1]: inactive | max response [2]: -5.09% and 8.53% | max response [3]: -7.84% and -2.63% | outcome [9]: inactive | Potency [4]: inactive | Potency [5]: inactive | Potency [6]: inactive | Potency [7]: inactive

CC(C[N+](C)(C)C)OC(N)=O (stereo not drawn)
outcome [1]: inactive | max response [2]: 3.39% and 7.21% | outcome [3]: inactive | outcome [9]: inactive | outcome [10]: inactive | Potency [4]: inactive | Potency [5]: inactive | Potency [6]: inactive | Potency [7]: inactive | outcome [8]: inactive

CCC(C)N(C)C(=O)c1cc2ccccc2c(-c2ccccc2Cl)n1 (stereo not drawn)
outcome [1]: inactive | max response [2]: 3.08% | max response [3]: -14% | outcome [9]: inactive | Potency [4]: inactive | Potency [5]: inactive | Potency [6]: inactive | Potency [7]: inactive

CCc1cc(Nc2nccc(-c3c(-c4ccc(OC)c(C(=O)Nc5c(F)cccc5F)c4)nc4ccccn34)n2)c(OC)cc1N1CCC(N2CCN(S(C)(=O)=O)CC2)CC1
outcome [1]: inactive | max response [2]: 5.37% and -9.54% | max response [3]: -25.3% | outcome [9]: inactive | Potency [4]: inactive | Potency [5]: inactive | Potency [6]: inactive

NC(=O)c1ccc(-c2nc(-c3ccc4c(c3)OCO4)c(-c3ccccn3)[nH]2)cc1
outcome [1]: inactive | max response [2]: -0.83% | max response [3]: -25.4% | outcome [9]: inactive | Potency [4]: inactive | Potency [5]: inactive | Potency [6]: inactive | Potency [7]: inactive

COc1ccc2nc(S(=O)Cc3ncc(C)c(OC)c3C)[nH]c2c1 (stereo not drawn)
outcome [1]: inactive | max response [2]: -5.29% | max response [3]: -7.21% and -1.13% | outcome [9]: inactive | Potency [4]: inactive | Potency [5]: inactive | Potency [6]: inactive | Potency [7]: inactive

CCN(CC)CCCC(C)Nc1nc(C)cc(Nc2ccc3nc(C)cc(N)c3c2)n1 (stereo not drawn)
outcome [1]: inactive | outcome [2]: inactive | outcome [3]: inactive | outcome [9]: inactive | Potency [4]: inactive | Potency [5]: inactive | Potency [6]: inactive | Potency [7]: inactive | outcome [8]: inactive

COc1nc(-c2ccc3c(c2)OCO3)n(-c2ccc(NC(=O)CSc3ccccc3)cc2)n1
outcome [1]: inactive | max response [2]: -3.01% and -18.6% | max response [3]: -26.7% | outcome [9]: inactive | Potency [4]: inactive | Potency [5]: inactive | Potency [6]: inactive | Potency [7]: inactive

Clc1cccc(Cl)c1NC1=NCCN1
outcome [1]: inactive | outcome [2]: inactive | outcome [3]: inactive | outcome [9]: inactive | Potency [4]: inactive | Potency [5]: inactive | Potency [6]: inactive | Potency [7]: inactive | outcome [8]: inactive

CC1(C)CNc2cc(NC(=O)c3cccnc3NCc3ccncc3)ccc21
outcome [1]: inactive | max response [2]: 3.54% and 4.82% | Potency [3]: 10.3 µM (active) | max response [3]: -1.33% | outcome [9]: inactive | Potency [4]: inactive | Potency [5]: inactive | Potency [6]: inactive | Potency [7]: inactive

COc1ccc(-c2c(-c3ccc(O)cc3O)n[nH]c2C)cc1
outcome [1]: inactive; activator | max response [2]: -14.6% | max response [3]: -24.1% | outcome [9]: inactive; activator [at 92 µM] | Potency [4]: inactive | Potency [5]: inactive | Potency [6]: inactive | Potency [7]: inactive

Nc1ncnc2nc(-c3ccc(N4CCOCC4)nc3)cc(-c3cccc(Br)c3)c12
max response [1]: 3.01% | outcome [2]: inactive | max response [3]: 1.04% | Potency [4]: inactive | Potency [5]: inactive | Potency [6]: inactive | Potency [7]: inactive

O=C(C=Cc1ccc(/C=C/C(=O)Nc2ccc(C3=NCCN3)cc2)cc1)Nc1ccc(C2=NCCN2)cc1
max response [1]: -9.67% | outcome [2]: inactive | outcome [3]: inactive | Potency [4]: inactive | Potency [5]: inactive | Potency [6]: inactive | Potency [7]: inactive | outcome [8]: inactive
